Screening results (PubChem)
Hits are enriched below; roughly 3.1% of the tested compounds scored in any of these assays.
Mtb BioA inh: M. tuberculosis BioA enzyme inhibitors, primary screen, biochemical, plate reader, single point, HTS; purified M. tuberculosis BioA enzyme; 360,000 compounds, 0.096% hits; 7,8-diaminopelargonic acid synthase BioA (Mycobacterium tuberculosis); AID 602481, 2012; inhibition, % at 9.99 µM; in the data active = inhibition above about 40%
FadD28 binding: inhibitors of FadD28 bisubstrate probe binding, primary screen, biochemical, fluorescence polarization, single point. inhibition, % at 12.5 µM. 360,000 compounds, 0.22% hits. AID 588549, 2011; in the data active = inhibition above about 8.5%, passing the limit was not always enough
GDH-TPI counter-1: GDH-TPI coupling enzyme inhibitors, primary screen, artefact control for M. tuberculosis FBA inhibitor project, biochemical, absorbance, full deck; 360,000 compounds, 1.2% hits; AID 588335, 2011; GDH-TPI coupled enzyme counterscreen, NADH absorbance; inhibition, % at 4.8 µM; in the data active = inhibition above about 30%;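 note: 0% = DMSO wells and 100% = wells lacking the enzyme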
Mtb FBA inh: Mtb FBA enzyme inhibitors, primary screen, biochemical, fluorescence, strain H37Rv; Fructose-bisphosphate aldolase (Mycobacterium tuberculosis (strain ATCC 25618 / H37Rv)), …; purified M. tuberculosis FBA, fluorescence read-out; inhibition, % at 1 µM; 360,000 compounds, 2.3% hits; AID 588726, 2011;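 note: 0% = vehicle and 100% = reference inhibitor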
Target sequence (P9WQA3 whole entry, looked up): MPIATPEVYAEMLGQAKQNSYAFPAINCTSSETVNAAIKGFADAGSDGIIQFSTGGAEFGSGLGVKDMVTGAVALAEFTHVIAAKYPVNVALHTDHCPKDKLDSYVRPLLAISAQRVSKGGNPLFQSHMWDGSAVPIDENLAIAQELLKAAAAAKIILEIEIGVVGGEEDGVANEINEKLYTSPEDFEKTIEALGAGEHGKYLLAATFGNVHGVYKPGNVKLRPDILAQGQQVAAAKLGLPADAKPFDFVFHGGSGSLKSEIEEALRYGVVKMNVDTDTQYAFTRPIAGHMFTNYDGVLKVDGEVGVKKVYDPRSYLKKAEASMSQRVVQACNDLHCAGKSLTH
3CLpro inhibitor: SARS-CoV 3CLpro protease inhibitors, primary screen, biochemical, quenched FRET. Replicase polyprotein 1ab (Severe acute respiratory syndrome coronavirus), P0C6X7. recombinant SARS-CoV 3CLpro, quenched FRET peptide cleavage. inhibition, % at 6 µM. 290,000 compounds, 0.14% hits. AID 1706, 2009; in the data active = inhibition above about 12%
Mtb FBA inh conf: M. tuberculosis aldolase blockers, biochemical, fluorescence, strain H37Rv, confirmation; purified M. tuberculosis FBA, fluorescence read-out; inhibition, % at 1 µM; shares compounds with Mtb FBA inh; 5,600 compounds, 78% hits;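 note: 0% = vehicle wells and 100% = reference inhibitor wells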
GDH-TPI counter-2: GDH-TPI coupling enzyme inhibitors, artefact control for M. tuberculosis FBA inhibitor project, biochemical, fluorescence, high throughput | AID 652141, 2013 | inhibition, % at 1 µM | shares compounds with Mtb FBA inh | 5,600 compounds, 81% hits | GDH-TPI coupled enzyme counterscreen; in the data active = inhibition above about 10%
An asterisk follows results filed as active; x = not tested or not shown; + = active, no number. Cut-off read from the data, not from the text of the source, unless noted: active = inhibition above about 27%; inactive = the rest.

SMILES	Mtb BioA inh	FadD28 binding	GDH-TPI counter-1	Mtb FBA inh	3CLpro inhibitor	Mtb FBA inh conf	GDH-TPI counter-2
Cc1noc(C)c1NC(=O)Nc1ccc2c(c1)CC(=O)N([C@@H](C)CO)C[C@@H](C)[C@H](CN(C)C(=O)NC(C)C)O2	0	x	x	x	x	x	x
COc1ccc(CNC(=O)c2ccc3c(c2)N(C)CCS3)cc1	-1	1	20	52*	-3	86*	59*
O=C(C[C@@H]1C=C[C@H](NC(=O)Nc2ccc3c(c2)OCO3)[C@@H](CO)O1)NCc1ccc(F)cc1	-3	x	x	x	x	x	x
CN(C)c1ccc(-c2ccnc3c2CC(C)(C(=O)NCCc2ccccc2)O3)cc1 (configuration not stated)	-1	-2	15	47*	x	109*	73*
COc1ccc2[nH]c3c(NCCN4CCCCC4)ncnc3c2c1	2	1	15	25	-4	x	x
Cc1ccc(SCc2cn3c(C)cc(C)nc3n2)cc1	x	0	-1	5	-2	x	x
COc1cc(C)cc2oc(=O)c(CC(=O)N3CCN(C(=O)C4COc5ccccc5O4)CC3)c(C)c12 (configuration not stated)	0	-5	2	104*	-5	64*	54*
O=C(Nc1ccc(F)cc1)N1CCCCN2[C@H](C1)[C@H](c1ccc(-c3ccccc3F)cc1)[C@@H]2CO	-3	x	x	x	x	x	x
COc1cc(NS(=O)(=O)c2ccc(NC(=O)c3cccs3)cc2)nc(OC)n1	-1	-6	1	75*	2	-1	-8
C[C@@H]1CN([C@H](C)CO)C(=O)c2cccc(NC(=O)Nc3ccccc3)c2O[C@@H]1CN(C)S(=O)(=O)c1ccc(Cl)cc1	2	x	x	x	x	x	x
COc1ccc(S(=O)(=O)N[C@H]2CC[C@@H](CC(=O)N3CCc4ccccc4C3)O[C@@H]2CO)cc1	-1	x	x	x	x	x	x
CCOCCCNC(=S)NCCCNc1nc2cc3c(cc2cc1C#N)OCO3	x	1	18	65*	2	188*	153*
C[C@H](CO)N1C[C@H](C)[C@@H](CN(C)S(=O)(=O)c2ccc(Cl)cc2)Oc2ccc(NC(=O)C3CC3)cc2CC1=O	-2	x	x	x	x	x	x
Cc1cccc2nc3ccccc3cc12	-2	-4	-7	33*	x	49*	33*
Nc1c2c(nc3ccccc13)CCN(Cc1ccccc1)C2	2	-3	6	16	-2	x	x
C[C@H](CO)N1C[C@H](C)[C@H](CN(C)C(=O)CCCN(C)C)OCCCC[C@H](C)Oc2ccc(NC(=O)Nc3ccc(C(F)(F)F)cc3)cc2C1=O	3	x	x	x	x	x	x
C[C@@H]1CCCCCCCCCCC1=O	-1	1	-1	2	-1	x	x
O=C(O)/C=C\C(=O)Nc1ccccc1C(=O)NC1CCCCC1	x	0	7	52*	-2	-2	-4
Nc1ccc(Nc2ccccc2)c(S(=O)(=O)O)c1	3	81*	13	90*	2	84*	70*
C[C@H]1CN([C@@H](C)CO)C(=O)Cc2cc(NS(=O)(=O)c3ccccc3)ccc2O[C@@H]1CN(C)CC1CCCCC1	-1	x	x	x	x	x	x
Cn1c(=N)c(S(=O)(=O)c2ccccc2)cc2c(=O)n3ccccc3nc21	-1	-3	-1	60*	2	71*	54*
C[C@@H]1CN([C@@H](C)CO)C(=O)c2cc(NC(=O)C3CCCCC3)ccc2O[C@@H](C)CCCCO[C@@H]1CN(C)S(=O)(=O)c1ccc(Cl)cc1	-1	x	x	x	x	x	x
C[C@@H]1CCCCO[C@H](CN(C)C(=O)Nc2ccc3c(c2)OCO3)[C@H](C)CN([C@H](C)CO)C(=O)c2cc(NC(=O)Cc3ccccc3)ccc2O1	-5	x	x	x	x	x	x
COc1ccc2[nH]c(C(=O)N(Cc3ccccn3)Cc3ccccn3)cc2c1	x	-3	9	34*	2	132*	113*
